Bioassay records deposited in PubChem BioAssay by Buhrlage Lab, Dana-Farber Cancer Institute and Novartis Institutes for BioMedical Research (Cambridge, Mass).
Shown are actives, neighbours in structure and some others; about 6.8% of the full set was active somewhere.
UCHL1 block: inhibitors of human UCHL1 deubiquitinase; inhibition, % at 20 µM; AID 1645859; purified UCHL1, Ub-rhodamine cleavage fluorescence; 0.2% of 47,000 active; P09936
OTUD3 block: inhibitors of human OTUD3 deubiquitinase; AID 1645858; 0.7% of 47,000 active; inhibition, % at 25 µM; purified OTUD3, Ub-rhodamine fluorescence, 2 h; Q5T2D3
USP10 inh: human USP10 deubiquitinase inhibition; Q14694; purified USP10, Ub-rhodamine fluorescence, 60 min; inhibition, % at 20 µM; 1.1% of 47,000 active; AID 1645856
USP8 inh: blocks human USP8 ubiquitin-rhodamine cleavage. AID 1645853. P40818. purified USP8, Ub-rhodamine cleavage fluorescence, 30 min. 4.2% of 47,000 active. inhibition, % at 20 µM
USP28 block: human USP28 deubiquitinase inhibition; purified USP28, Ub-rhodamine cleavage fluorescence, 30 min; inhibition, % at 25 µM; 3% of 47,000 active; AID 1645857
USP7 block: human USP7 deubiquitinase inhibition | Q93009 | purified USP7, Ub-rhodamine cleavage fluorescence | inhibition, % at 20 µM | 0.3% of 47,000 active
* hit, by the source's call; / = no result given. Cut-off read from the data, not from the text of the source: active = inhibition above about 30%; inactive = the rest.

SMILES	UCHL1 block	OTUD3 block	USP10 inh	USP8 inh	USP28 block	USP7 block
Cc1cccc(C2CCCN2C(=O)c2cc(C(C)C)on2)c1 (centres undefined)	1	6	0	12	0	-4
Cc1ccn(-c2ccc(NC(=O)c3ccccc3Sc3ccccc3C#N)cc2)n1	3	14	7	12	38*	9
N#Cc1ccc(COC(=O)c2ccc3ccccc3n2)cc1	-2	-21	-3	-5	64*	-11
O=C(NC1CCCCC1)c1cccn1Cc1noc(C2CC2)n1	-6	-6	-1	-7	-14	-10
CCN(CC)c1cc(C)c2cc(NC(=O)c3ccncc3)ccc2n1	-4	-15	-10	-11	71*	-8
COc1ccc(NC(=O)c2ccc(Nc3nnc(C)c4ccccc34)cc2)cc1	3	-3	5	1	66*	7
C[C@@H]1CC[C@H]2C(CN3CCN(c4ccccn4)CC3)C(=O)O[C@]23[C@H]1CC[C@@]1(C)O[C@@H]31 (some centres undefined)	0	5	-3	13	2	2
COc1ccc(CN2C[C@@H]3C[C@@H](O)CN3C[C@@H]2Cc2ccccc2)cc1OC	-6	-12	-9	-2	-17	-5
Cc1cn2c(=O)cc(COC(=O)c3ccccc3Cl)nc2s1	2	5	0	-10	7	2
Cc1cccc(Nc2nc3c(S(=O)(=O)c4ccc(C(C)(C)C)cc4)nnn3c3ccccc23)c1C	1	1	0	23	-1	9
O=C(CNC(=O)c1cc2c(=O)n3ccccc3nc2s1)c1ccccc1	-5	-38	-2	44*	-75	-34
CCOC(=O)N1CCN(S(=O)(=O)c2ccc(C(=O)Nc3ccc(OC)c4ccccc34)cc2)CC1	4	-12	5	56*	3	6
O=c1c2cnc(N3CCOCC3)nc2ccn1CCN1CCOCC1	-5	-12	-3	-1	-5	0
COc1ccc(CCNCc2cc3c(C)nn(-c4ccccc4)c3[nH]c2=O)cc1OC	1	12	4	-53	12	8
CC(=O)Nc1cccc(-c2cnc3sc(NC4CCCCC4)nn23)c1	3	-1	14	47*	3	16
COc1ccc(-c2cn3c(-c4ccccc4)c(-c4ccccc4)nc3n2CCc2ccccc2)cc1	1	3	4	73*	-2	10
Cc1ccc2nc(-c3cccc(NC(=O)C(C)C)c3)[nH]c2c1	5	2	1	65*	26	7
N#Cc1ccccc1Cn1c(=O)n(CCCCC(=O)NCCc2ccccc2)c(=O)c2ccccc21	1	36*	19	9	24	5
O=C(O)CNC(=O)c1ccc2nc(-n3cccc3)sc2c1	-2	-18	-6	-9	-17	0
CCCC(O)CCCCCCCc1cc(O)cc(O)c1C(=O)OC(CCC)CCCCCCCc1cc(O)cc(O)c1 (centres undefined)	6	19	76*	15	26	0
COCCN1C(=O)c2ccccc2C(C(=O)Nc2ccc(NC(C)=O)cc2)C12CCCCC2 (centres undefined)	0	0	-3	-8	/	4
CCOc1ccc(NS(=O)(=O)c2ccc(NC(=O)Nc3ccccc3)cc2)cc1	6	-8	34*	45*	49*	20
CC1CCCN(CCCNC(=O)c2ccc(N3CCc4ccccc43)s2)C1 (centres undefined)	5	10	-1	-16	58*	4
COc1ccc(CNCc2cc3c(C)nn(-c4ccccc4)c3[nH]c2=O)cc1	0	5	4	64*	11	7
Cn1nnc2cc(C(=O)NCc3ccc(F)cc3)ccc21	-2	0	-3	4	-1	-1
SMILES	UCHL1 block	OTUD3 block	USP10 inh	USP8 inh	USP28 block	USP7 block
O=C(NC1CCN(c2nc(-c3cccnc3)nc3ccccc23)CC1)c1cccnc1	3	2	1	6	52*	3
O=C(Nc1ccncc1)c1cc(Br)ccc1F	1	10	3	14	14	-4
CN1CCc2nc(NC(=O)COc3ccc(C#N)cc3)sc2C1	1	21	-3	-3	33*	3
O=C(c1cn(-c2cc(N3CCCCC3)ncn2)cn1)N1CCCCC1	4	11	0	-1	16	-7
CCC(C)NC(=O)c1c(O)c2cccc3c2n(c1=O)CC3 (centres undefined)	2	14	2	53*	13	-7
COc1ccccc1Nc1ncc(C(=O)NCCc2ccc(Cl)cc2)c2ccccc12	0	13	8	37*	7	23
O=C(Nc1ccc(Cl)cc1F)c1cc(-c2cccnc2)n[nH]1	-2	5	7	2	12	1
COC(=O)CSc1nnc(-c2ccccc2O)n1Cc1ccccc1	0	7	2	37*	10	-1
COc1cc(NC(=O)CCc2ccc(C)cc2C)ccc1-n1cnnn1	-8	-29	-7	-23	-50	-6
O=C(Nc1ccc2c(c1)OCO2)c1ccc2ccccc2n1	-20	-26	-12	-32	-24	-21
COc1ccc2cc3c(nc2c1)OC(=O)N(Cc1ccccc1F)C3	-1	1	3	37*	-2	10
Cc1ccccc1S(=O)(=O)N1CCC2(CC1)OC(C(=O)NCC(C)C)Cn1ccnc12 (centres undefined)	-3	-13	-1	-59	-20	-3
CC(C)(C)c1nc(SCc2nc(N)nc(Nc3ccccc3)n2)n[nH]1	0	-11	-1	-2	-14	-1
N#Cc1ccc(OCc2noc(-c3ccc(F)cc3)n2)cc1	0	8	1	38*	23	5
CCN1CCN(C(=O)c2sc(-c3ccc(F)cc3)nc2C)CC1	0	-1	-2	-12	-4	0
O=C(NCc1cccc(Br)c1)c1cc2ccccn2n1	2	14	0	6	30*	6
O=C1COc2ccc(NC(=O)N3CCN(c4ncc(C(F)(F)F)cc4Cl)CC3)cc2N1	3	16	4	10	19	9
Cc1ccccc1C1CC(=O)Nc2c1c(C)nn2-c1ccc2nnc(C)n2n1 (centres undefined)	1	14	3	2	18	-2
Cc1ccc2c(c1)c(=O)c(C(=O)c1ccccc1)cn2CC(=O)Nc1ccccc1	9	-3	27	89*	-29	30
COc1ccc(NC(=O)COc2ccc(C(=O)c3ccccc3)cc2)c(OC)c1	7	2	9	-4	-3	6
COc1cccc(-c2ccccc2NC(=O)C2CCN(Cc3nc(C)c(C)nc3C)CC2)c1	1	-7	-6	-4	/	-2
O=c1ccc(S(=O)(=O)N2CCCCCC2)cn1Cc1cccc(F)c1	0	11	0	8	4	-11
